Assay results published in PubChem BioAssay (NCATS).
Results filed as inconclusive are left out. A call without a number means that no potency is given here. Calls of active or inactive are those of the source. The call rests on the fitted dose curve; in most records, active means well fitted inhibition curve with a large enough effect; inconclusive means small, poorly fitted or top-dose-only effect; inactive means no such curve, though single readings can be large or run the other way.

System: Zika virus NS2B-NS3 protease (linked construct)
Test: Primary screen NINDS Rhodamine qHTS for Zika virus inhibitors (AID 1347160); further: nearly all actives have a fitted effect of over 55% in size
Conditions: purified NS2B-NS3 protease, Rhodamine110 substrate fluorescence; series mostly up to 57.1 µM
In short: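 Single-chain NS2B-NS3 protease, 25 nM, pH 8.0; compounds preincubated 15 min. Activity: Rhodamine110 release from 1.5 microM substrate over 15 min, room temperature, data fitted to 4-parameter Hill.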
Potency means the concentration at half of the fitted maximal effect.

Compound | Potency
C/C=C(\C)C(=O)OC1C[C@@]2(COC(C)=O)O[C@H]2/C=C\[C@@]2(C)O[C@@H]2[C@H]2OC(=O)C(COC(C)=O)=C12 (stereo not given in full) | inactive
CCc1ccc(-c2nc(CSCC(=O)NCCc3ccccc3)c(C)o2)cc1 | inactive
C=C1/C(=C/C=C2\CCC[C@]3(C)[C@@H]([C@@H](C)OCCC(O)(CC)CC)CC[C@@H]23)C[C@@H](O)C[C@@H]1O | inactive
CC1=CC2/C=C(\C)CCC3OC(C)(C)OC3CCC(=O)C23C(=O)NC(CC(C)C)C3C1C (stereo not given) | inactive
CCc1cnc(N2CCC(c3nc(COc4ccc(-n5cnnn5)cc4)cs3)CC2)nc1 | inactive
CC1(C)CCCC2(C)C1C(OC(=O)/C=C/C=C/C=O)C=C1COC(=O)C12O (stereo not given) | inactive
CCC(CC)C(c1ccc(Nc2nc3ccccc3s2)cc1)n1cncn1 (stereo not given) | inactive
COc1cc(CCC2=NN=C(NC(=O)c3ccc(N4C[C@@H](C)N[C@@H](C)C4)cc3)C2)cc(OC)c1 | inactive
COc1cc(OC)c2c(=O)[nH]c(-c3cc(C)c(OCCO)c(C)c3)nc2c1 | inactive
COc1ccc2c(c1O[C@H]1CCNC1)CCC2 | inactive
CN1CCN(C2=Nc3ccccc3Nc3ccc(Cl)cc32)CC1 | inactive
CC(C)c1ccc(NC(=O)Cn2cnc3c2c(=O)n(C)c(=O)n3C)cc1 | inactive
C=C1C(=O)OC2/C=C(/C)C3=CC(=O)C(C)(CC(OC(=O)/C(C)=C/COC(C)=O)C12)O3 (stereo not given) | inactive
FC(F)(F)c1ccccc1-c1cc(C(F)(F)F)c2nc(C3=NOC4(CCCCC4)C3)[nH]c2c1 | inactive
CCC(C)/C=C(C)/C=C/C1=CC2=C(Cl)C(=O)C(C)(OC(C)=O)C(=O)C2(O)C(OC)O1 (stereo not given) | 11.2 µM (active)
CCC/C=C/C=C/C1CC(O)C2(O)C(=O)OCC12 (stereo not given) | 20 µM (active)
CN(C)CC1CCn2c(c(C3=C(c4cn(C)c5ccccc45)C(=O)NC3=O)c3ccccc32)C1 (stereo not given) | inactive
C[C@@H](Nc1ncnc2[nH]c(-c3ccc(O)cc3)cc12)c1ccccc1 | inactive
Cc1c(NC(=O)c2cc3c(s2)CCCC3)cccc1-c1cn(C)c(=O)c(Nc2ccc(C3C(=O)N(C)CCN3C)cc2)n1 (stereo not given) | inactive
NS(=O)(=O)Nc1ncnc(OCCOc2ncc(Br)cn2)c1-c1ccc(Br)cc1 | inactive

Compound | Potency
CC1(C)CC[C@]2(C(=O)O)CC[C@]3(C)C(=CCC4[C@@]5(C)C[C@@H](O)[C@H](O)[C@@](C)(CO)C5CC[C@]43C)[C@@H]2[C@@H]1O (stereo not given in full) | inactive
COc1cc2c(NC3CCN(C(C)C)CC3)nc(N3CCC(F)(F)CC3)nc2cc1OCCCN1CCCC1 | inactive
C=C1C(=O)OC2C1CCC1(C)C(O)CCC(=C)C21 (stereo not given) | inactive
COc1ccc(C(=O)O[C@H]2C=COC=C3C=C4C(=O)N(C)C(=S)C(=O)N4[C@@H]32)cc1Oc1cc(C=O)ccc1O | inactive
CC(C)CCNC(=O)c1ccc2c(c1)nc(Nc1n[nH]c3ccc(-c4ccccc4OC(F)(F)F)cc13)n2C1CCC(O)CC1 (stereo not given) | inactive
C/C=C(\C)C(=O)OC1C(C)C2(O)C(C=C(CO)CC3(O)C(=O)C(C)=CC32)C2C(C)(C)C12OC(C)=O (stereo not given) | inactive
COc1ccc(-c2c(C)nn3c(NCCN4CCOCC4)cc(C)nc23)cc1OC | inactive
O=C(Nc1ccc(-n2nc(C(F)(F)F)cc2C(F)(F)F)cc1)c1ccncc1F | inactive
CN(C)CC#CCCC(=O)C(O)(c1ccccc1)C1CCC1 (stereo not given) | inactive
O=c1cc(N2CCN(c3cccc(C(F)(F)F)c3)CC2)[nH]c(=O)n1C1CCCCC1 | inactive
Cc1cccc(N2CCN(C(=O)c3cc(S(=O)(=O)N(C)C)ccc3N3CCCC3)CC2)c1C | inactive
CC[C@@H](C)Nc1cc(C(=O)NC2CC3CCC(C2)N3c2ccc(C(=O)C3CC3)cn2)c(C)cc1C(N)=O (stereo not given in full) | inactive
Cn1ccc(NC(=O)c2cc(Oc3ccc(C(=O)N4CCC4)c(F)c3)c3c(c2)OC(C)(C)C3)n1 | inactive
CC(NC(=O)Cc1cc(F)cc(F)c1)C(=O)NC1C(=O)N(C)c2ccccc2-c2ccccc21 (stereo not given) | inactive
C[C@@H](O[C@H]1OCCN(Cc2nn(P(=O)(O)O)c(=O)[nH]2)[C@H]1c1ccc(F)cc1)c1cc(C(F)(F)F)cc(C(F)(F)F)c1 | inactive
O=C(Nc1ccc(C(O)(C(F)(F)F)C(F)(F)F)cc1)c1ccc(C(F)(F)F)cc1 | inactive
O=S(=O)(c1ccc(Cl)cc1)N1CCN(c2ccnc3cc(Cl)ccc23)CC1 | inactive
O=C1COc2nccc(-c3ccccc3F)c2CN1Cc1cc(C(F)(F)F)cc(C(F)(F)F)c1 | inactive
NS(=O)(=O)c1ccc(N2N=C(c3ccccc3)CC2c2ccccc2)cc1 (stereo not given) | inactive
CC1=C2C[C@@]3(C)C(CCC[C@@H]3C)C(O)C2OC1=O (stereo not given in full) | inactive
